Source: PubChem BioAssay (NCI)
This is part of a sample that, as a whole, favours compounds with a hit. Of some 79,000 tested, about 15% had one in any assay. Calls of active or inactive are those of the source. Cut-off read from the data, not from the text of the source: active = growth inhibition above about 70%; inactive = the rest.

What was measured:
[1] = NCI Yeast Anticancer Drug Screen. Data for the mec2-1 strain (AID 157); settings: S. cerevisiae mec2-1 strain, active compounds read high
Summary of the method: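 Growth inhibition is read against vehicle-treated controls after compound exposure of the mec2-1 yeast strain, which is defective in DNA damage repair or cell cycle control.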

[2] = NCI Yeast Anticancer Drug Screen. Data for the rad14 strain (AID 159);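 note: 0% = growth of vehicle-treated control cultures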; settings: S. cerevisiae rad14 strain growth inhibition, active compounds read high
Summary of the method: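 Inhibition of growth is reported for a repair-deficient yeast mutant following compound treatment, calculated relative to cultures that received vehicle.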

[3] = NCI Yeast Anticancer Drug Screen. Data for the sgs1 mgt1 strain (AID 161);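 note: 0% = growth of cultures given vehicle only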; settings: S. cerevisiae sgs1 mgt1 strain, active compounds read high
Summary of the method: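 Percent growth inhibition was derived by comparing compound-exposed mutant yeast with vehicle-exposed cultures. The strain carries alterations in DNA damage repair.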

[4] = NCI Yeast Anticancer Drug Screen. Data for the CLN2oe strain (AID 163);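 note: 0% = growth of vehicle-only control cultures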; settings: S. cerevisiae CLN2oe strain, active compounds read high
Summary of the method: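 Compound-treated yeast; growth vs vehicle ctrl = % inhibition. Genetically altered strain (cell-cycle control).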

[5] = NCI Yeast Anticancer Drug Screen. Data for the cln2 rad14 strain (AID 165);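 note: 0% = growth equal to vehicle treated cultures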; settings: S. cerevisiae cln2 rad14 strain, active compounds read high
Summary of the method: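 Growth inhibition, relative to vehicle-treated controls, is the read-out. The test organism is a yeast strain with defined genetic alterations, cln2 rad14.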

[6] = NCI Yeast Anticancer Drug Screen. Data for the bub3 strain (AID 167); settings: S. cerevisiae bub3 mutant strain, active compounds read high
Summary of the method: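 Mutant yeast screening strain plus compound; vehicle-treated cultures serve as the 0% inhibition reference.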

[7] = NCI Yeast Anticancer Drug Screen. Data for the wt2 strain (AID 169); settings: S. cerevisiae wt2 strain growth inhibition, active compounds read high
Summary of the method: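 Compound exposure of yeast; growth compared with vehicle controls; inhibition reported.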

[8] = NCI Yeast Anticancer Drug Screen. Data for the mlh1 strain (AID 171);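 note: 0% = growth of vehicle-treated control cultures of the same strain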; settings: S. cerevisiae mlh1 strain growth inhibition, active compounds read high
Summary of the method: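 Compounds are applied to a genetically altered yeast strain, and its growth is compared with that of vehicle-treated cultures to give percent inhibition.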

[9] = NCI Yeast Anticancer Drug Screen. Data for the mlh1 rad18 strain (AID 175); settings: S. cerevisiae mlh1 rad18 strain growth inhibition, active compounds read high
Summary of the method: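 Cells of a genetically altered yeast strain, deficient in DNA damage repair, were treated with compound. Their growth was then compared with that of vehicle-treated cultures to give inhibition.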

[10] = NCI Yeast Anticancer Drug Screen. Data for the rad18 strain (AID 177); settings: S. cerevisiae rad18 mutant growth inhibition, active compounds read high
Summary of the method: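 Compounds are applied to a repair-deficient yeast strain, and growth is compared with that of vehicle-treated cultures to give percent inhibition.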

[11] = NCI Yeast Anticancer Drug Screen. Data for the rad52 strain (AID 147);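 note: 0% = growth of vehicle-treated control cultures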; settings: S. cerevisiae rad52 mutant growth inhibition, active compounds read high
Summary of the method: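 DNA repair-defective yeast; compound exposure; growth scored against vehicle controls.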

[12] = NCI Yeast Anticancer Drug Screen. Data for the wt1 strain (AID 149);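 note: 0% = growth of vehicle-treated wt1 cultures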; settings: S. cerevisiae wt1 strain (SPY 50644) growth inhibition, active compounds read high
Summary of the method: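 Each compound is tested on wt1 yeast and the loss of growth versus vehicle gives the inhibition value.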

[13] = NCI Yeast Anticancer Drug Screen. Data for the rad50EPP+ strain (AID 151);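 note: 0% = growth of vehicle-treated control cultures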; settings: S. cerevisiae rad50 mutant strain, active compounds read high
Summary of the method: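 rad50EPP+ yeast treated with test compounds. Readout: growth vs vehicle control.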

[14] = NCI Yeast Anticancer Drug Screen. Data for the mgt1 strain (AID 153); settings: S. cerevisiae mgt1 mutant growth inhibition, active compounds read high
Summary of the method: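 Growth inhibition relative to vehicle controls was scored for the mgt1 yeast strain after compound exposure.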

[15] = NCI Yeast Anticancer Drug Screen. Data for the rad50 strain (AID 155);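 note: 0% = growth of vehicle-only cultures of the same strain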; settings: S. cerevisiae rad50 strain growth inhibition, active compounds read high
Summary of the method: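 Vehicle-treated cultures provide the reference for the growth inhibition reported for compound-exposed, repair-deficient yeast.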

[16] = NCI Yeast Anticancer Drug Screen. Data for the sgs1 strain (AID 173);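 note: 0% = growth of vehicle-only control cultures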; settings: S. cerevisiae sgs1 mutant, active compounds read high
Summary of the method: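 Compounds applied to genetically altered yeast; growth compared with vehicle-treated cultures to give % inhibition.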

[17] = at 5.0 µM (retest, dose inferred, filed as 0.5)
[18] = at 50.0 µM (retest, dose inferred, filed as 5.0)

Measured: growth inhibition

O=[N+]([O-])c1ccc(N2CCC(CCCC3CCN(c4ccc([N+](=O)[O-])cc4[N+](=O)[O-])CC3)CC2)c([N+](=O)[O-])c1
active: [1]; [17] 99% | [1]; [18] 99% | [3]; at 50.0 µM 87.5% | [6]; at 50.0 µM 84.3% | [9]; [17] 99% | [9]; [18] 99%
inactive: [1]; at 11.0 µM -22% | [1]; at 33.0 µM -20% | [1]; at 50.0 µM 48.5% | [1]; at 100.0 µM -8% | [2]; at 1.2 µM -32% | [2]; at 3.7 µM -27% | [2]; at 11.0 µM -13% | [2]; at 33.0 µM -16% | [2]; at 100.0 µM 19% | [3]; [17] -41% | [3]; [18] 51% | [4]; at 1.2 µM -8% | [4]; at 3.7 µM -3% | [4]; at 11.0 µM 3% | [4]; at 33.0 µM -19% | [4]; at 100.0 µM 7% | [5]; [17] 10% | [5]; [18] 50% | [5]; at 50.0 µM 46.2% | [6]; at 1.2 µM -17% | [6]; at 3.7 µM -24% | [6]; [17] 6% | [6]; at 11.0 µM -32% | [6]; at 33.0 µM -6% | [6]; [18] 47% | [6]; at 100.0 µM -4% | [7]; at 1.2 µM -15% | [7]; at 3.7 µM -21% | [7]; at 11.0 µM -9% | [7]; at 33.0 µM 8% | [7]; at 100.0 µM 39% | [8]; at 1.2 µM -19% | [8]; at 3.7 µM -25% | [8]; at 11.0 µM -21% | [8]; at 33.0 µM -24% | [8]; at 100.0 µM 32% | [9]; at 50.0 µM 68.3% | [10]; at 1.2 µM -24% | [10]; at 3.7 µM -25% | [10]; at 11.0 µM -14% | [10]; at 33.0 µM -5% | [10]; at 100.0 µM 4%

COc1ccc(/C=C(/C)[N+](=O)[O-])cc1
active: [11]; at 11.0 µM 81% | [11]; at 33.0 µM 95% | [11]; at 100.0 µM 99% | [12]; at 33.0 µM 72% | [12]; at 100.0 µM 99% | [13]; at 3.7 µM 83% | [13]; at 11.0 µM 94% | [13]; at 33.0 µM 97% | [13]; at 100.0 µM 99% | [14]; at 33.0 µM 80% | [14]; at 100.0 µM 99% | [15]; at 11.0 µM 79% | [15]; at 33.0 µM 94% | [15]; [18] 94% | [15]; at 50.0 µM 80.3% | [15]; at 100.0 µM 99% | [1]; at 33.0 µM 78% | [1]; [18] 98% | [1]; at 50.0 µM 90.3% | [1]; at 100.0 µM 99% | [2]; at 100.0 µM 99% | [3]; [18] 85% | [3]; at 50.0 µM 87.8% | [4]; at 33.0 µM 71% | [4]; at 100.0 µM 99% | [5]; [18] 94% | [6]; at 33.0 µM 93% | [6]; [18] 99% | [6]; at 50.0 µM 90.8% | [6]; at 100.0 µM 98% | [7]; at 100.0 µM 99% | [16]; at 33.0 µM 86% | [16]; at 100.0 µM 98% | [9]; [18] 99% | [9]; at 50.0 µM 81.5% | [10]; at 100.0 µM 99%
inactive: [11]; at 1.2 µM 8% | [11]; at 3.7 µM 36% | [12]; at 1.2 µM -28% | [12]; at 3.7 µM -21% | [12]; at 11.0 µM -18% | [13]; at 1.2 µM 57% | [14]; at 1.2 µM -22% | [14]; at 3.7 µM -17% | [14]; at 11.0 µM 0% | [15]; at 1.2 µM -10% | [15]; at 3.7 µM 23% | [15]; [17] 49% | [1]; at 1.2 µM -44% | [1]; at 3.7 µM -51% | [1]; [17] 16% | [1]; at 11.0 µM -34% | [2]; at 1.2 µM -20% | [2]; at 3.7 µM -25% | [2]; at 11.0 µM -24% | [2]; at 33.0 µM 69% | [3]; [17] 28% | [4]; at 1.2 µM -3% | [4]; at 3.7 µM -10% | [4]; at 11.0 µM -9% | [5]; [17] 37% | [5]; at 50.0 µM 60% | [6]; at 1.2 µM -27% | [6]; at 3.7 µM -28% | [6]; [17] 28% | [6]; at 11.0 µM -6% | [7]; at 1.2 µM -5% | [7]; at 3.7 µM -4% | [7]; at 11.0 µM -1% | [7]; at 33.0 µM 59% | [16]; at 1.2 µM 20% | [16]; at 3.7 µM 41% | [16]; at 11.0 µM 42% | [9]; [17] 22% | [10]; at 1.2 µM -14% | [10]; at 3.7 µM -8% | [10]; at 11.0 µM -17% | [10]; at 33.0 µM 42%

Cc1ccc2c(c1N)C(=O)c1ccccc1C2=O
inactive: [11]; at 1.2 µM 8% | [11]; at 3.7 µM 22% | [11]; at 11.0 µM 47% | [12]; at 1.2 µM -3% | [12]; at 3.7 µM -1% | [12]; at 11.0 µM 6% | [12]; at 33.0 µM 5% | [12]; at 100.0 µM 5% | [13]; at 1.2 µM 22% | [13]; at 3.7 µM 45% | [13]; at 11.0 µM 69% | [14]; at 1.2 µM -3% | [14]; at 3.7 µM -3% | [14]; at 11.0 µM 6% | [14]; at 33.0 µM -8% | [14]; at 100.0 µM 6% | [15]; at 1.2 µM 5% | [15]; at 3.7 µM 19% | [15]; [17] 59% | [15]; at 11.0 µM 40% | [15]; at 33.0 µM 62% | [15]; at 50.0 µM 30.5% | [15]; at 100.0 µM 63% | [1]; at 1.2 µM 2% | [1]; at 3.7 µM 4% | [1]; [17] 8% | [1]; at 11.0 µM 8% | [1]; at 33.0 µM 11% | [1]; [18] 36% | [1]; at 50.0 µM 42% | [1]; at 100.0 µM 15% | [2]; at 1.2 µM 3% | [2]; at 3.7 µM 5% | [2]; at 11.0 µM 8% | [2]; at 33.0 µM 9% | [2]; at 100.0 µM 16% | [3]; [17] 7% | [3]; [18] 42% | [3]; at 50.0 µM 45.2% | [4]; at 1.2 µM -4% | [4]; at 3.7 µM -3% | [4]; at 11.0 µM -4% | [4]; at 33.0 µM -4% | [4]; at 100.0 µM 6% | [5]; [17] 6% | [5]; [18] 14% | [5]; at 50.0 µM 40.8% | [6]; at 1.2 µM 2% | [6]; at 3.7 µM 13% | [6]; [17] -9% | [6]; at 11.0 µM 31% | [6]; at 33.0 µM 37% | [6]; [18] 62% | [6]; at 50.0 µM 61.4% | [6]; at 100.0 µM 35% | [7]; at 1.2 µM -3% | [7]; at 3.7 µM 1% | [7]; at 11.0 µM 6% | [7]; at 33.0 µM 10% | [7]; at 100.0 µM 8% | [8]; at 1.2 µM -3% | [8]; at 3.7 µM -1% | [8]; at 11.0 µM 10% | [8]; at 33.0 µM 5% | [8]; at 100.0 µM 4% | [16]; at 1.2 µM -4% | [16]; at 3.7 µM -3% | [16]; at 11.0 µM 1% | [16]; at 33.0 µM 7% | [16]; at 100.0 µM 5% | [9]; [17] 15% | [9]; [18] 45% | [10]; at 1.2 µM -4% | [10]; at 3.7 µM 1% | [10]; at 11.0 µM 5% | [10]; at 33.0 µM 3% | [10]; at 100.0 µM 13%
active: [11]; at 33.0 µM 73% | [11]; at 100.0 µM 73% | [13]; at 33.0 µM 78% | [13]; at 100.0 µM 76% | [15]; [18] 91% | [9]; at 50.0 µM 71.8%
